We go through seven compounds from PubChem BioAssay (NCI).

SMILES strings stand for the structures. Compounds without any hit were thinned out: in the full panel of roughly 83,000, 20% have a hit.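 Note: values are percent growth. 100 is the growth of untreated cells, values between 100 and 0 indicate rising inhibition; between -100 and 0 indicates cell death.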 Unmarked numbers belong to inactive results. Active and inactive are the calls of the source. Rule for the calls: active = growth percent below 10; inactive = the rest.

Some test systems named below: DU-145 prostate; K-562 leukemia; MALME-3M melanoma; MDA-MB-231 breast; RXF 393 renal; SF-268 CNS; SF-295 CNS; SF-539 CNS; UACC-257 melanoma; M14 melanoma; HCT-15 colon; HT29 colon; SNB-75 CNS; SNB-19 CNS; U251 CNS; PC-3 prostate; SK-MEL-5 melanoma; UACC-62 melanoma; LOX IMVI melanoma; SK-MEL-28 melanoma.
Test in all cases: NCI-60 one-dose screen, 48 h (100 = growth as untreated, 0 = no growth, -100 = all killed)
What all share (settings): 10 µM unless noted

`CCn1c2ccc(/C=N/N(C)S(=O)(=O)CCN(C)C)cc2c2cc(/C=N/N(C)S(=O)(=O)CCN(C)C)ccc21`: the growth in the assay on DU-145 prostate was 77.3%; in the assay on K-562 leukemia, 8.55% (active); in the assay with MALME-3M melanoma, 62.7%; with MDA-MB-231 breast it was 55%; with RXF 393 renal, 46.9%; in the assay on SF-268 CNS it was 76.7%. The growth was 80% with SF-295 CNS; 4.32% (active) with SF-539 CNS; 92.8% in the assay on UACC-257 melanoma; 66% with M14 melanoma; 26.2% in the assay on HCT-15 colon; 44.8% in the assay on HT29 colon. Further, the growth in the assay with SNB-75 CNS was 87.1%; in the assay with SNB-19 CNS, 85.8%; in the assay with U251 CNS, 64.8%; in the assay on PC-3 prostate, 85.8%; with SK-MEL-5 melanoma it was 62.4%; with UACC-62 melanoma it was 81.7%. Also, the growth with LOX IMVI melanoma is -15.3% (active); with SK-MEL-28 melanoma it was 87.9%.

In the case of `Cc1ccc(C(=O)Nc2ccc(CNCCN3CCNCC3)c(C(F)(F)F)c2)cc1C#Cc1cnc2cccnn12`, the growth in the assay with DU-145 prostate is 6.09% (active); in the assay with K-562 leukemia, -22.2% (active); in the assay with MALME-3M melanoma, -70.8% (active); in the assay on MDA-MB-231 breast, -75.6% (active); with RXF 393 renal it was -90.1% (active); in the assay with SF-268 CNS, -14.2% (active). Further, the growth in the assay with SF-295 CNS was -37.4% (active); in the assay on SF-539 CNS, -83% (active); in the assay with UACC-257 melanoma it was -6.59% (active); in the assay on M14 melanoma, -64.6% (active); with HCT-15 colon it was 14.1%; in the assay with HT29 colon, 5.76% (active). For the same compound, the growth with SNB-75 CNS is 42.5%; with SNB-19 CNS, 8.65% (active); in the assay on U251 CNS, -6.31% (active); with PC-3 prostate, 23.8%; with SK-MEL-5 melanoma, -87.1% (active); with UACC-62 melanoma, -41% (active). Moreover, the values for the growth in the assay with LOX IMVI melanoma and with SK-MEL-28 melanoma were -86.1% (active) and -68% (active), respectively.

Consider `Cc1ccccc1NC(=O)Nc1nc2ccc([N+](=O)[O-])cc2s1`, for which the growth in the assay on DU-145 prostate was 20.3%; in the assay on K-562 leukemia it was 5.43% (active); with MALME-3M melanoma, -6.54% (active); in the assay with MDA-MB-231 breast it was 17.6%; in the assay on RXF 393 renal, 12.1%; in the assay with SF-268 CNS, 18.6%. The growth is 6.9% (active) with SF-295 CNS; 13.6% with SF-539 CNS; -1.96% (active) in the assay with UACC-257 melanoma; 19.9% with M14 melanoma; 12.1% with HCT-15 colon; 5.11% (active) in the assay on HT29 colon. In addition, the growth is 6.72% (active) in the assay with SNB-75 CNS; 14.1% with SNB-19 CNS; 3.34% (active) with U251 CNS; 2.79% (active) in the assay on PC-3 prostate; -47.2% (active) in the assay on SK-MEL-5 melanoma; 11.6% in the assay with UACC-62 melanoma. Moreover, the values for the growth in the assay with LOX IMVI melanoma and in the assay with SK-MEL-28 melanoma were 12.1% and 16.6%, respectively.

For the compound `CN1CCN(c2ccc(Nc3nc(NCCNS(=O)(=O)c4ccccc4)c4sccc4n3)cc2)CC1`, the growth with DU-145 prostate was 106%; with K-562 leukemia, 84%; in the assay on MALME-3M melanoma, 104%; in the assay on MDA-MB-231 breast, 102%; with RXF 393 renal, 87.3%; in the assay on SF-268 CNS, 79.6%. For the same compound, the growth was 105% in the assay with SF-295 CNS; 95.4% in the assay on SF-539 CNS; 114% in the assay with UACC-257 melanoma; 106% with M14 melanoma; 95.2% in the assay on HCT-15 colon; 99.6% with HT29 colon. Besides, the growth in the assay on SNB-75 CNS was 81.5%; in the assay with SNB-19 CNS, 98.9%; in the assay on U251 CNS, 103%; in the assay with PC-3 prostate, 95.4%; in the assay with SK-MEL-5 melanoma, 97.4%; in the assay on UACC-62 melanoma, 96.4%. The values for the growth in the assay on LOX IMVI melanoma and in the assay with SK-MEL-28 melanoma were 108% and 104%, respectively.

Turning to `C=C(C)[C@@H]1CC[C@]2(COCCCNCCCN)CC[C@]3(C)[C@H](CC[C@@H]4[C@@]5(C)CC[C@H](O)C(C)(C)[C@@H]5CC[C@]43C)[C@@H]12`, the growth with DU-145 prostate was -80.8% (active); with K-562 leukemia, -9.9% (active); in the assay with MALME-3M melanoma, -83.8% (active); in the assay with MDA-MB-231 breast, -86.3% (active); in the assay on RXF 393 renal, -90.9% (active); in the assay with SF-268 CNS it was -57.9% (active). Moreover, the growth was -85.2% (active) with SF-295 CNS; -96.2% (active) in the assay on SF-539 CNS; -0.281% (active) in the assay with UACC-257 melanoma; -90.3% (active) in the assay on M14 melanoma; -78% (active) in the assay on HCT-15 colon; -62.6% (active) in the assay on HT29 colon. For the same compound, the growth in the assay on SNB-75 CNS is -86.6% (active); in the assay on SNB-19 CNS, -91% (active); in the assay with U251 CNS, -73.4% (active); in the assay with PC-3 prostate it was -74.4% (active); in the assay on SK-MEL-5 melanoma, -63.5% (active); with UACC-62 melanoma, -89.6% (active). Besides, the growth is -80.7% (active) in the assay with LOX IMVI melanoma and -92.8% (active) in the assay on SK-MEL-28 melanoma.

With `COc1ccc(C2C(C#N)=C(/N=C/c3ccc(Cl)cc3)Oc3c2sc2c(C)cccc32)cc1` (stereo not given), the growth in the assay on DU-145 prostate is 26.1%; in the assay on K-562 leukemia, 9.73% (active); in the assay on MALME-3M melanoma, 50.2%; in the assay on MDA-MB-231 breast it was 33.9%; in the assay on RXF 393 renal it was -5.77% (active); in the assay on SF-268 CNS, 52.9%. Further, the growth with SF-295 CNS is 8.79% (active); in the assay on SF-539 CNS it was 1.34% (active); in the assay on UACC-257 melanoma it was 70.9%; with M14 melanoma, 0.955% (active); in the assay with HCT-15 colon, 18.8%; in the assay on HT29 colon, 1.39% (active). Moreover, the growth is 29.2% in the assay with SNB-75 CNS; 27.9% with SNB-19 CNS; 14.1% in the assay with U251 CNS; 19.2% in the assay on PC-3 prostate; 27.8% in the assay on SK-MEL-5 melanoma; 23% in the assay with UACC-62 melanoma. Besides, the growth is 41.6% in the assay with LOX IMVI melanoma and 61.8% in the assay on SK-MEL-28 melanoma.

For `COc1ccc(NC(=O)CCCCCCNC(=O)C(O)(O)C(F)(F)F)cc1`, the growth in the assay on DU-145 prostate was 28.7%; in the assay with K-562 leukemia, 21.7%; with MALME-3M melanoma, 18.8%; with MDA-MB-231 breast it was 59.5%; with RXF 393 renal it was 0.972% (active); in the assay on SF-268 CNS, 56.5%. In addition, the growth with SF-295 CNS is 24.3%; with SF-539 CNS, 48.7%; in the assay with UACC-257 melanoma, 48.7%; with M14 melanoma it was 49.6%; in the assay on HCT-15 colon, 67.7%; in the assay on HT29 colon, 23.1%. Besides, the growth was 60.2% in the assay on SNB-75 CNS; 66.8% with SNB-19 CNS; 39.7% with U251 CNS; 52.7% in the assay with PC-3 prostate; 17% with SK-MEL-5 melanoma; 17.4% in the assay on UACC-62 melanoma. For the same compound, the figures for the growth in the assay with LOX IMVI melanoma and in the assay on SK-MEL-28 melanoma were 35.2% and 40%, respectively.
